Experimental data as given in PubChem BioAssay (Tox21).
Inconclusive results are not listed. The source made the active and inactive calls. Unless noted, the call rests on the fitted dose curve; in most records, active means well fitted curve in the direction sought with a large enough effect in the repeat runs; inconclusive means weak or mixed curves; inactive means no such curve, though single readings can be large; an effect the other way counts as inactive or inconclusive.

Tests used:
[1] = qHTS assay to identify small molecule agonists of the peroxisome proliferator-activated receptor delta (PPARd) signaling pathway - cell viability counter screen (AID 743211); further: nearly all actives have a fitted effect of over 55% in size
In short: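 Tox21 library compounds, delivered in DMSO, were incubated 17 h with PPARd-bla HEK293H cells; cytotoxicity was taken from CellTiter-Glo luminescence read 30 min after reagent addition.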

[2] = biological target: Peroxisome proliferator-activated receptor delta (Homo sapiens) (UniProt Q03181); experiment: qHTS assay to identify small molecule agonists of the peroxisome proliferator-activated receptor delta (PPARd) signaling pathway (AID 743212; calls by dose curve)
Chain of Peroxisome proliferator-activated receptor delta (Homo sapiens) (Q03181 whole entry, looked up): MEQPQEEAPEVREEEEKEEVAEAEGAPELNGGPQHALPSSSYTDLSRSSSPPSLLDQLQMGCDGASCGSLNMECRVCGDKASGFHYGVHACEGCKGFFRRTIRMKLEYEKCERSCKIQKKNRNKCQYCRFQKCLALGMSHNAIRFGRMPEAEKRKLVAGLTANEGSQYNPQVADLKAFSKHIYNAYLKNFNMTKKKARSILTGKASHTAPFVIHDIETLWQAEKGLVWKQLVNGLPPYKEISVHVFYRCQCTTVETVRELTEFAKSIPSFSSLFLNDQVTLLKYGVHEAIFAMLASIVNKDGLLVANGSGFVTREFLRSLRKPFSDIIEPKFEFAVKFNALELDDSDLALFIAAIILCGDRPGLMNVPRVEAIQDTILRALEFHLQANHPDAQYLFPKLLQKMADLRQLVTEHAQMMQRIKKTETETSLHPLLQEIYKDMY
In short: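 Read-out: beta-lactamase FRET fluorescence after 2 h room-temperature incubation with LiveBLAzer B/G substrate. Cells were HEK293H carrying a UAS-bla reporter for PPARd, treated at 37 C with DMSO-dissolved compounds.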

[3] = qHTS assay to identify small molecule antagonists of the peroxisome proliferator-activated receptor delta (PPARd) signaling pathway - cell viability counter screen (AID 743213); further: nearly all actives have a fitted effect of over 50% in size
In short: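 PPARd-bla HEK293H cells (3000/well) got compound plus 300 nM L165041 agonist for 17 h at 37 C. Viability in the same wells came from CellTiter-Glo luminescence after 30 min at room temperature.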

[4] = biological target: Peroxisome proliferator-activated receptor delta (Homo sapiens) (UniProt Q03181); experiment: qHTS assay to identify small molecule antagonists of the peroxisome proliferator-activated receptor delta (PPARd) signaling pathway (AID 743215; active means well fitted inhibition curve with a large enough effect in the signal ratio in the repeat runs, not every such curve was filed as active; the % refers to the signal ratio;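 further: cells stimulated with agonist L165041 at 300 nM final during compound exposure; series mostly up to about 62 µM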)
In short: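 Plated HEK293H PPARd-bla cells rested 5 h at 37 C and 5% CO2. Compound, then agonist L165041 at 300 nM final, was added; 17 h at 37 C followed. Substrate loading, 2 h room temperature, fluorescence measured.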

[5] = qHTS assay to identify small molecule agonists of the farnesoid-X-receptor (FXR) signaling pathway - cell viability counter screen (AID 743218); further: nearly all actives have a fitted effect of over 45% in size
In short: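 Viability of FXR-bla HEK 293T cells is measured by ATP-based CellTiter-Glo luminescence following 16 h compound treatment at 37 C and a prior 2 h room-temperature beta-lactamase substrate step.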

[6] = qHTS assay to identify small molecule antagonists of the farnesoid-X-receptor (FXR) signaling pathway - cell viability counter screen (AID 743221; active means well fitted cell-killing curve with a large enough effect in the repeat runs, not every such curve was filed as active; further: nearly all actives have a fitted effect of over 50% in size)
In short: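 Cytotoxicity is taken from ATP luminescence (CellTiter-Glo, 30 min, room temperature) in FXR-bla HEK 293T cells previously incubated 16 h at 37 C with compound and chenodeoxycholic acid at 50 uM final.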

[7] = biological target: Vitamin D3 receptor (Homo sapiens) (UniProt P11473); experiment: qHTS assay to identify small molecule agonists of the vitamin D receptor (VDR) signaling pathway (AID 743222; calls by dose curve)
Chain of Vitamin D3 receptor (Homo sapiens) (P11473 whole entry, looked up): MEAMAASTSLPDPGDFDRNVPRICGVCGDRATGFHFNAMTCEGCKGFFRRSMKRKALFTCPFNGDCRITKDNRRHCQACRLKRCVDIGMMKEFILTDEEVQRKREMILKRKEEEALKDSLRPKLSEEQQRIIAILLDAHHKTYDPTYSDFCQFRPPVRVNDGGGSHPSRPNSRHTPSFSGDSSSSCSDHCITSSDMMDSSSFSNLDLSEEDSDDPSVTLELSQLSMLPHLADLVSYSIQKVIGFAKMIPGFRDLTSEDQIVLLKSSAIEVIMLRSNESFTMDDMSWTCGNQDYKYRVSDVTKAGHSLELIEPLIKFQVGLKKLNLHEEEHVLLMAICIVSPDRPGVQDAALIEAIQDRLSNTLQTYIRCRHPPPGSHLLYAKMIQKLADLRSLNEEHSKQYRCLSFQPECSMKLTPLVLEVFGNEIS
In short: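 Fluorescence from cleaved LiveBLAzer B/G FRET substrate served as readout. VDR-bla cells had been treated 16 h at 37C with test compounds in DMSO, following a 4 h settling period, and substrate was loaded for 2 h at RT.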

[8] = qHTS assay to identify small molecule agonists of the vitamin D receptor (VDR) signaling pathway - cell viability counter screen (AID 743224); further: series mostly up to about 63 µM; nearly all actives have a fitted effect of over 50% in size
In short: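 Compounds were pin-transferred onto VDR-bla cells plated 4 h earlier; following 16 h incubation at 37C, cell viability was quantified by CellTiter-Glo luminescence after 30 min at room temperature.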

[9] = qHTS assay to identify small molecule agonists of the NFkB signaling pathway - cell viability counter screen (AID 1159515; calls by dose curve; further: series mostly up to about 61 µM; nearly all actives have a fitted effect of over 55% in size)
In short: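 Parallel cytotoxicity counter screen in ME-180 cells carrying an NFkB-response-element beta-lactamase reporter, 2,000 cells/well. Compound exposure lasted 5 hr at 37 C, 5% CO2. Cell viability was quantified by CellTiter-Glo luminescence.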

[10] = qHTS assay to identify small molecule agonists of the endoplasmic reticulum stress response signaling pathway (AID 1159516; active means well fitted activation curve with a large enough effect in the signal ratio in the repeat runs, not every such curve was filed as active; the % refers to the signal ratio)
In short: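 Using a HeLa line with an ESRE-driven beta-lactamase gene, agonist activity was measured by FRET substrate fluorescence (460 and 530 nm emission) after cells were treated with compounds for 5 hr at 37 C and 5% CO2.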

[11] = qHTS assay to identify small molecule agonists of the endoplasmic reticulum stress response signaling pathway - cell viability counter screen (AID 1159517; calls by dose curve;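 further: HeLa cells carrying an ER stress response element beta-lactamase reporter; series mostly up to about 61 µM; nearly all actives have a fitted effect of over 50% in size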)
In short: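 Steps: seed 1,500 ESRE-bla HeLa cells per well; incubate overnight at 37 C, 5% CO2; add compounds in DMSO for 5 hr; run FRET substrate 2 hr RT; add CellTiter-Glo, wait 30 min, read luminescence.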

[12] = qHTS assay to identify small molecule antagonists of the retinoid-related orphan receptor gamma (ROR-gamma) signaling pathway - cell viability counter screen (AID 1159520); further: nearly all actives have a fitted effect of over 50% in size
In short: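 Tet-on ROR gamma CHO cells were given compounds for 2 hr, then doxycycline hyclate at 1 uM final, and incubated 16 hr at 37 C. Viability was measured as ATP content by CellTiter-Glo luminescence.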

[13] = biological target: Nuclear receptor ROR-gamma (Homo sapiens) (UniProt P51449); experiment: qHTS assay to identify small molecule antagonists of the retinoid-related orphan receptor gamma (ROR-gamma) signaling pathway (AID 1159521)
In short: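 Inducible-expression reporter assay: doxycycline (1 uM final) switched on RORγ in CHO cells bearing a ROR response element-luciferase construct, with test compounds present from 2 h beforehand. Decreased luminescence after 16 h defined antagonist activity.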

[14] = qHTS assay to identify small molecule agonists of the AP-1 signaling pathway - cell viability counter screen (AID 1159525; calls by dose curve; further: nearly all actives have a fitted effect of over 55% in size)
In short: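 Same-well cytotoxicity counter screen of the Tox21 10K library in ME-180 cells. The readout is ATP-dependent luminescence after 5 h compound treatment. Data are normalised to DMSO and tetra n-octyl ammonium bromide controls.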

[15] = qHTS assay to identify small molecule agonists of the AP-1 signaling pathway (AID 1159526; calls by dose curve)
[16] = biological target: Bile acid receptor (Homo sapiens) (UniProt Q96RI1); experiment: qHTS assay to identify small molecule antagonists of the farnesoid-X-receptor (FXR) signaling pathway (AID 743217; active means well fitted inhibition curve with a large enough effect in the signal ratio in the repeat runs, not every such curve was filed as active; the % refers to the signal ratio)
Chain of Bile acid receptor (Homo sapiens) (Q96RI1 whole entry, looked up): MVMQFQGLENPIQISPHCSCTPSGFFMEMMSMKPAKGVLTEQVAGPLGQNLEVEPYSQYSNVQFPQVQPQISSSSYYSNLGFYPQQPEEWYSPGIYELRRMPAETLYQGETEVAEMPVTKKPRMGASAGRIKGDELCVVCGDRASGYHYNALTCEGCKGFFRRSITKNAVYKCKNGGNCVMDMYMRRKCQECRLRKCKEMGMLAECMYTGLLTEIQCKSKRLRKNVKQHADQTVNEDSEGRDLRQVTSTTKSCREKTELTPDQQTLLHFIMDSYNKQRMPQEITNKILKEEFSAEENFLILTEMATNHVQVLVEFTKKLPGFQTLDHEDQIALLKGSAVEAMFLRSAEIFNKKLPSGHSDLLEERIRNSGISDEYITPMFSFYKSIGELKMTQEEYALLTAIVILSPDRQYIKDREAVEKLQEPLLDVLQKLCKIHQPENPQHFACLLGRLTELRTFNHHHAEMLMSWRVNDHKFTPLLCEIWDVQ
In short: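 Screen of the Tox21 10K library in quantitative HTS format using FXR-UAS-bla HEK 293T reporter cells. Agonist chenodeoxycholic acid, 50 uM final, added with compounds; 16 h incubation at 37 °C; beta-lactamase FRET fluorescence measured.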

[17] = biological target: Bile acid receptor (Homo sapiens) (UniProt Q96RI1); experiment: qHTS assay to identify small molecule agonists of the farnesoid-X-receptor (FXR) signaling pathway (AID 743220; active means well fitted activation curve with a large enough effect in the signal ratio in the repeat runs, not every such curve was filed as active; the % refers to the signal ratio)
In short: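 FXR-UAS-bla HEK 293T cells carrying a UAS-driven beta-lactamase reporter were plated for 5 h at 37C/5% CO2, then exposed to DMSO-dissolved Tox21 10K compounds for 16 h at 37C. A LiveBLAzer B/G FRET substrate was loaded for 2 h at room temperature before fluorescence reading.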

[18] = biological target: Vitamin D3 receptor (Homo sapiens) (UniProt P11473); experiment: qHTS assay to identify small molecule antagonists of the vitamin D receptor (VDR) signaling pathway (AID 743223; active means well fitted inhibition curve with a large enough effect in the signal ratio in the repeat runs, not every such curve was filed as active; the % refers to the signal ratio)
In short: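 Quantitative HTS in VDR-bla reporter cells stimulated with 1alpha,25-dihydroxyvitamin D3, 3 nM final. Compound exposure 16 h, 37C, 5% CO2. Read-out: beta-lactamase FRET substrate fluorescence, 2 h RT.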

[19] = qHTS assay to identify small molecule antagonists of the vitamin D receptor (VDR) signaling pathway - cell viability counter screen (AID 743225); further: nearly all actives have a fitted effect of over 50% in size
In short: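 Same-well multiplex: following 16 h treatment of HEK 293T cells carrying a UAS-driven beta-lactamase reporter with compound and agonist (3 nM final), and a 2 h FRET substrate step, CellTiter-Glo was added and luminescence read after 30 min.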

[20] = biological target: Retinoic acid receptor RXR-alpha (Homo sapiens) (UniProt P19793); experiment: qHTS assay to identify small molecule agonists of the RXR signaling pathway (AID 1159527; calls by dose curve; further: nearly all actives have a fitted effect of over 35% in size)
Chain of Retinoic acid receptor RXR-alpha (Homo sapiens) (P19793 whole entry, looked up): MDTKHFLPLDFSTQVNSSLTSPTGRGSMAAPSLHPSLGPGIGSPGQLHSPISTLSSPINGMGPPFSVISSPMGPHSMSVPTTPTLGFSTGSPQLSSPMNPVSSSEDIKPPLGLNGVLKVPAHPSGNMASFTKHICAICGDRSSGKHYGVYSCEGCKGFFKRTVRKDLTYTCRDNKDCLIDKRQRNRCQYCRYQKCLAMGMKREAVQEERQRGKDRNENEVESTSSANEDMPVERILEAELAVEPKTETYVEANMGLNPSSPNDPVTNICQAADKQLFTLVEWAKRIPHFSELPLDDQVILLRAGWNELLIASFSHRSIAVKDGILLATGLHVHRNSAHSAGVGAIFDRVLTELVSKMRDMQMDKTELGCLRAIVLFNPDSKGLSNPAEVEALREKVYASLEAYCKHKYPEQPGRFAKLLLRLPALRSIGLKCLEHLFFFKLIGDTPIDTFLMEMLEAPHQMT
In short: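 Compounds in DMSO were added to RXR-alpha-UAS-bla HEK 293T cells kept in 2% charcoal-stripped serum, and incubated 16 hr at 37 C with 5% CO2. Reporter signal came from a 2 hr B/G FRET substrate step.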

Measured: Potency

Cc1ccc(C(N)=O)cc1N
inactive: [1] | [2] | [3] | [4] | [5] | [6] | [7] | [8] | [9] | [10] | [11] | [12] | [13] | [14] | [15]

CC(C)CC=O
inactive: [1] | [2] | [3] | [16] | [5] | [17] | [6] | [7] | [8] | [9] | [10] | [11] | [12] | [13] | [14] | [15]

Nc1ccc(C(=O)N2CC3CC(CN(Cc4ccccc4)C3)C2)cc1
inactive: [1] | [2] | [3] | [16] | [5] | [17] | [6] | [7] | [8] | [9] | [10] | [11] | [12] | [13] | [14] | [15]

N[C@H]1C(O)O[C@H](CO)[C@H](O)[C@@H]1O (some centres undefined)
inactive: [1] | [2] | [3] | [4] | [5] | [6] | [7] | [18] | [8] | [19] | [9] | [10] | [11] | [12] | [13] | [14] | [15]

O=CNc1ccccc1
inactive: [1] | [2] | [3] | [4] | [17] | [6] | [7] | [18] | [8] | [19] | [9] | [10] | [11] | [12] | [13] | [14] | [15]

COCCO
inactive: [1] | [2] | [3] | [7] | [18] | [8] | [19] | [9] | [10] | [11] | [12] | [13] | [14] | [15] | [20]

CCCCCCCCC(CO)CCCCCC (centres undefined)
inactive: [1] | [3] | [5] | [17] | [6] | [7] | [18] | [8] | [9] | [10] | [11] | [12] | [13] | [14] | [15] | [20]

CCCCC(CC)(CO)CO
inactive: [1] | [2] | [3] | [16] | [5] | [17] | [7] | [18] | [8] | [19] | [9] | [10] | [11] | [12] | [13] | [14] | [15]
